This note sets out measurements from PubChem BioAssay (Tox21).

The nature of assay [1]: qHTS assay for small molecule agonists of the p53 signaling pathway (AID 651631; calls by dose curve; also: nearly all actives have a fitted effect of over 15% in size). In short, it runs like this: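 Readout was fluorescence from the LiveBLAzer FRET substrate, applied for 2 h at room temperature after 16 h compound exposure at 37 °C. Cells were the p53RE-bla HCT-116 line, with beta-lactamase driven by p53 response elements.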
In general terms: qHTS replaces the single test concentration by a dilution series.

A short description of assay [2]: qHTS assay for small molecules that induce genotoxicity in human embryonic kidney cells expressing luciferase-tagged ATAD5 (AID 651632). Also: nearly all actives have a fitted effect of over 15% in size. Also: potency is read from the fitted curve at half-maximal effect. Put shortly:
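DMSO vehicle served as the control. HEK293T reporter cells, 16 hr at 37C, then 30 min Amplite at room temperature; ATAD5 induction is measured as luciferase activity.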

Assay [3] can be described thus: qHTS assay for small molecule agonists of the p53 signaling pathway - cell viability (AID 651633; calls by dose curve; also: series mostly up to about 83 µM; nearly all actives have a fitted effect of over 30% in size). In short, it runs like this:
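Viability counter-read: CellTiter-Glo luminescence (30 min, room temperature) in the same p53RE-bla plates. These plates had been exposed to compounds for 16 h at 37 C.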

Assay [4] is described as follows: qHTS assay for small molecules that induce genotoxicity in human embryonic kidney cells expressing luciferase-tagged ATAD5 - cell viability (AID 651634; calls by dose curve; also: nearly all actives have a fitted effect of over 25% in size). In short, it runs like this:
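Here HEK293T cells with the ATAD5 luciferase reporter are incubated with test compounds for 15.5 hr, and cytotoxicity is then gauged by measuring protease activity in live cells using fluorescence.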

Assay [5] in a line: qHTS assay for small molecule disruptors of the mitochondrial membrane potential - cell viability (AID 720634; calls by dose curve;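 also: human HepG2 liver cancer cells; series mostly up to about 83 µM; nearly all actives have a fitted effect of over 20% in size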). Put shortly: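 Viability of HepG2 cells is scored from ATP content by luminescence; cells are exposed to compound for 1 hr at 37 C and 5% CO2, then dosed with m-MPI dye before the CellTiter-Glo reagent.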
Assay [6] can be described thus: qHTS assay for small molecule disruptors of the mitochondrial membrane potential (AID 720635). Also: potency is read from the fitted curve at half-maximal effect. Put shortly: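 Mitochondrial membrane potential tracked with Mito-MPS dye, red aggregates (ex 540/em 590 nm) against green monomers (ex 490/em 535 nm). Compound treatment 1 hr at 37C, dye 30 min in HepG2.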
Assay [7] is described as follows: qHTS assay to test for compound auto fluorescence at 590 nm (red) in HepG2 cells (AID 720674). In short, it runs like this: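 Red autofluorescence (Ex/Em 540/590 nm, Rose Bengal sodium equivalents) was measured in HepG2 cells, 2,000 per well in MEM plus 10% FBS, plated overnight at 37 C. Readings were taken 1 hr after adding 23 nL compound or DMSO, at 37 C and 5% CO2.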

Assay [8] can be described thus: qHTS assay to test for compound auto fluorescence at 535 nm (green) in HepG2 cells (AID 720675).
Assay [9] in a line: qHTS assay to test for compound auto fluorescence at 460 nm (blue) in HEK293 cells (AID 720678). Put shortly: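 HEK293, 2,000 cells/well, 10% dialyzed FBS; attach 4-5 hr 37C; pin compound or DMSO; o/n 37C/5% CO2; fluorescence 405/460 nm; triamterene-equivalent units.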
Assay [10] in a line: qHTS assay to test for compound auto fluorescence at 590 nm (red) in HEK293 cells (AID 720679). In short, it runs like this:
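Intensity at 540nm excitation and 590nm emission is reported as Rose Bengal sodium-equivalent autofluorescence. Measurements followed overnight exposure (37C, 5% CO2) of HEK293 cells, 2,000 per well, to 23 nL compound.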

SMILES strings stand for the structures. Values joined by “and” are separate entries in the source; they are usually repeats but may differ in a detail not shown here. Equal values may be shown once. Records with an inconclusive call do not appear. The source holds several records for some structures; these can differ, active in one and inactive in another. Active and inactive are the calls of the source. Unless noted, calls follow the shape of the dose curve; as a rule, active = well fitted curve in the direction sought with a large enough effect in the repeat runs; inconclusive = weak or mixed curves; inactive = no such curve, though single readings can be large; an effect the other way counts as inactive or inconclusive.

On to `CCCCCCCCCCC(CO)CCCCCCCC` (stereo unspecified), for which the Potency entry in [1], in [2], in assay [3], in [4], in assay [5] and in [6] was “inactive” throughout. The Potency result in assay [7], in assay [8] and in assay [10] was “inactive” throughout. Moreover, in [9], the compound was called inactive.

`O=C(O)CCCC(=O)O`: the Potency entry in [1], in assay [2], in assay [3], in assay [4], in assay [5] and in [6] was “inactive” in each case. For the same compound, the Potency result in assay [7], in assay [8] and in [10] was “inactive” each time. In addition, the result in assay [9] was inactive.

As for `O=C1CCc2ccccc2O1`, the Potency result in assay [1], in assay [2], in assay [3], in assay [4], in [5] and in assay [6] was “inactive” in each case. For the same compound, the Potency entry in [7], in [8] and in assay [10] was “inactive” each time. The outcome in assay [9] was inactive.

With `CCC(Cc1c(I)cc(I)c(N)c1I)C(=O)O` (stereo unspecified), the Potency entry in [1], in [2], in [3], in [4], in [5] and in assay [6] was “inactive” in each case. Besides, the Potency entry in [7], in assay [8] and in assay [10] was “inactive” throughout. Besides, the compound was classed as inactive in [9].

Turning to `C=CCCCCCCCCCC`, the Potency entry in assay [1], in [2], in assay [3], in [4], in assay [5] and in [6] was “inactive” throughout. The Potency entry in assay [7] and in [8] was “inactive” throughout. Also, the outcome in [9] was inactive.

On to `CC(=O)OC(C)C`, for which the Potency entry in assay [1], in assay [2], in assay [3], in [4], in assay [5] and in [6] was “inactive” each time. Moreover, the Potency entry in assay [7] and in [8] was “inactive” in each case. For the same compound, in assay [9], the outcome was inactive.

As to `C1CN(SSN2CCOCC2)CCO1`, the Potency result in [1], in [2], in [3], in [4], in assay [5] and in assay [7] was “inactive” in each case. For the same compound, the Potency entry in assay [8] and in [10] was “inactive” in each case. Besides, the Potency in assay [6] was 61.1 µM (active). Moreover, in assay [9], the outcome was inactive.

For `C=C[C@@]1(C)CC(=O)[C@]2(O)[C@@]3(C)[C@@H](O)CCC(C)(C)[C@@H]3[C@H](O)[C@H](OC(C)=O)[C@@]2(C)O1`, the Potency result in assay [1], in assay [3], in assay [4], in assay [5], in [7] and in [8] was “inactive” throughout. The Potency entry in [10] is “inactive”. Further, the Potency in assay [2] was 266 nM (active) and 122 nM (active); in [6], 26.6 µM (active). Also, the outcome in [9] was inactive.

Turning to `C[C@]12C=CC(=O)C=C1CC[C@H]1[C@@H]3C[C@@H](O)[C@](O)(C(=O)CO)[C@@]3(C)C[C@H](O)[C@@]12F`, the Potency result in assay [1], in assay [2], in assay [3], in [4], in assay [5] and in [6] was “inactive” in each case. The Potency entry in assay [7] and in assay [8] was “inactive” throughout. Further, the compound was classed as inactive in assay [9].

As to `C=CC(=O)OCCCC`, the Potency entry in assay [1], in assay [2], in [3], in assay [4], in assay [5] and in assay [6] was “inactive” each time. Moreover, the Potency result in assay [7], in assay [8] and in assay [10] was “inactive” in each case. The call in assay [9] was inactive.

`Cc1ccc(S(=O)(=O)NCl)cc1`: the Potency result in [1], in assay [2], in assay [3], in [4], in [5] and in assay [6] was “inactive” throughout. Also, the Potency entry in assay [7] and in [8] was “inactive” throughout. Further, the compound was called inactive in assay [9].

As to `C=C1C[C@H]2[C@@H]3C=C(C)C4=CC(=O)CC[C@]4(C)[C@H]3CC[C@]2(C)[C@@]1(OC(C)=O)C(C)=O`, the Potency result in [1], in assay [2], in [3], in assay [4], in assay [5] and in [6] was “inactive” each time. For the same compound, the Potency entry in [7], in [8] and in assay [10] was “inactive” each time. In addition, the outcome in assay [9] was inactive.

For `[O-]/[N+](=N\O)c1ccccc1`, the Potency entry in assay [1], in assay [2], in [3], in assay [4], in assay [5] and in [6] was “inactive” throughout. The Potency result in assay [7] and in assay [8] was “inactive” each time. Also, in [9], the compound was classed as inactive.

For the compound `CCCOCCO`, the Potency result in assay [1], in assay [2], in assay [3], in assay [4], in assay [5] and in [6] was “inactive” throughout. The Potency entry in [7] and in assay [8] was “inactive” throughout. In addition, the compound was classed as inactive in assay [9].

For the compound `Nc1cc([N+](=O)[O-])ccc1C(=O)O`, the Potency entry in [1], in [2], in assay [3], in [4], in [5] and in assay [7] was “inactive” throughout. In addition, the Potency result in assay [8] and in assay [10] was “inactive” in each case. Further, the Potency in assay [6] was 38.6 µM (active). For the same compound, the compound was classed as inactive in assay [9].

Take `CC1=CC(C)(C)Nc2ccccc21`: the Potency entry in assay [1], in [2], in assay [3], in assay [4], in assay [5] and in assay [7] was “inactive” in each case. In addition, the Potency entry in [8] and in assay [10] was “inactive” throughout. Further, the Potency result in assay [6] was “inactive and 59.5 µM (active)”. Besides, the compound was called inactive in assay [9].

As to `ClC/C=C/CCl`, the Potency entry in assay [1], in assay [2], in assay [3], in assay [4], in assay [5] and in assay [6] was “inactive” each time. The Potency entry in [7] and in assay [8] was “inactive” each time. For the same compound, the outcome in assay [9] was inactive.

In the case of `CC1(C)OC(=O)NC1=O`, the Potency entry in assay [1], in assay [2], in [3], in [4], in assay [5] and in assay [6] was “inactive” throughout. Besides, the Potency entry in assay [7] and in assay [8] was “inactive” in each case. For the same compound, the call in assay [9] was inactive.

Regarding `CN(C)C`, the Potency result in [1], in [2], in assay [3], in assay [4], in [5] and in assay [6] was “inactive” throughout. Moreover, the Potency result in assay [7], in assay [8] and in assay [10] was “inactive” throughout. Also, in assay [9], the call was inactive.

As to `COC(=O)c1ccc(C)cc1`, the Potency result in [1], in assay [2], in assay [3], in [4], in assay [5] and in [6] was “inactive” each time. Also, the Potency entry in assay [7], in [8] and in assay [10] was “inactive” throughout. Also, the call in [9] was inactive.

Turning to `C/C=C/C(=O)N(CC)c1ccccc1C`, the Potency entry in [1], in [2], in [3], in [4], in assay [5] and in [6] was “inactive” in each case. Moreover, the Potency entry in [7] and in assay [8] was “inactive” in each case. Further, the outcome in assay [9] was inactive.

For the compound `COC(=O)C(C)Oc1ccc(Oc2ncc(C(F)(F)F)cc2Cl)cc1` (stereo unspecified), the Potency result in assay [1], in assay [2], in [3], in assay [4], in [5] and in assay [6] was “inactive” throughout. Moreover, the Potency entry in assay [7], in [8] and in assay [10] was “inactive” in each case. Moreover, in assay [9], the result was inactive.

On to `Cc1ccc2c(c1)C(=O)OC2=O`, for which the Potency result in assay [1], in [2], in assay [3], in assay [4], in [5] and in assay [6] was “inactive” in each case. In addition, the Potency result in [7], in [8] and in assay [10] was “inactive” each time. In addition, the compound was called inactive in [9].
